# Assay results reported in PubChem BioAssay AID2108 (National Center for Advancing Translational Sciences (NCATS), 2009).
# Records with an inconclusive call do not appear. Activity calls are given as the source filed them. Calls come from the whole dose curve; as a rule, active = well fitted curve in the direction sought with a large enough effect; inconclusive = small, poorly fitted or top-dose-only effect, or effect the other way, or another doubt; inactive = no such curve, though single readings can be large or run the other way.
# Biological target: Alpha-galactosidase A (Homo sapiens) (UniProt P06280)
# Sequence (P06280 32-429 limits assumed): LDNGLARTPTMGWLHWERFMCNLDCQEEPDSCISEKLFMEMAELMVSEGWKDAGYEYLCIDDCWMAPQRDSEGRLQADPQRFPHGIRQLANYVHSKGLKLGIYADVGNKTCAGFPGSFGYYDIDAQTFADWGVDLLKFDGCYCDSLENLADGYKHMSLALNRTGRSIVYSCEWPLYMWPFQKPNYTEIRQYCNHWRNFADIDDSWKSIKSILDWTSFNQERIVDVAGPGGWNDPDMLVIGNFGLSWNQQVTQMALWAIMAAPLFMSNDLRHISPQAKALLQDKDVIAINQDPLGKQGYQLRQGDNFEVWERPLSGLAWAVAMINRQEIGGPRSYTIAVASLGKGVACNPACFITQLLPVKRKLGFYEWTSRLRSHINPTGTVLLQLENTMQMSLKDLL
# Assay: Confirmation of Inhibitors of Human alpha-Galactosidase Using Spleen Homogenate; note: 0% is about no effect
# Conditions: alpha-galactosidase enzyme activity; series mostly up to 56.2 µM; activity change: at the top concentration
# In short: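 Human spleen homogenate (1 ug) with 1 mM 4-methylumbelliferyl-alpha-D-galactopyranoside in citrate-phosphate pH 5.0, 0.01% Tween-20, 37C 40 min; compounds 0.5 nM–58 uM final. Stopped at pH 10, fluorescence Ex 365/Em 440; AC50 from Hill fits.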
row,SMILES,activity change
1,COc1ccccc1NC(=O)c1ccc(Br)o1,2.69% [at 23.6 µM] (inactive)
2,CC1=C(C(=O)Nc2ccccc2C)C(c2ccccn2)n2nc(SCc3ccccc3F)nc2N1 (centres undefined),-7.43% (inactive)
3,Cc1nnc(SCC(=O)Nc2ccc3c(c2)COC3=O)n1-c1ccccc1,0.342% [at 23.6 µM] (inactive)
4,O=S(=O)(c1ccc(F)cc1)N1CCOCC1,2.82% (inactive)
5,O=C(O)c1cc(NCc2ccccc2)ccc1N1CCOCC1,-1.74% (inactive)
6,C=C(C)CC(NCc1ccco1)c1ccc(OC)cc1 (centres undefined),3% (inactive)
7,CCC1c2ccc(C)n2CCN1C(=O)Nc1ccccc1C(=O)OC (centres undefined),-2.04% (inactive)
8,O=c1cc(-c2ccccc2)[nH]c2[nH]n(-c3ccccc3)c(=O)c12,0.265% (inactive)
9,CC(=O)N1CCN(c2ccc(NCc3ccc(C(C)C)cc3)cc2)CC1,-2.87% (inactive)
10,CCOc1cc(CNc2ccc(O)cc2)cc(Cl)c1OCc1ccccc1,-8.01% (inactive)
11,CCS(=O)(=O)N1Cc2ccccc2CC1C(=O)Nc1ccc(NC(C)=O)cc1 (centres undefined),-1.12% [at 23.6 µM] (inactive)
12,Nc1cccc(S(=O)(=O)N2CCOCC2)c1,10.9% (inactive)
13,COCCNS(=O)(=O)c1ccc2c(c1)n(C)c(=O)n2C,5.41% [at 23.6 µM] (inactive)
14,Cc1cccn2c(=O)c3cc(C#N)c(=NC(=O)c4cccs4)n(CCCOC(C)C)c3nc12,12.3% [at 23.6 µM] (inactive)
15,CC(C)(C)OC(=O)NCCCC[C@H](NC(=O)c1nc[nH]c1C(=O)NCc1ccccc1)C(=O)OC(C)(C)C,-8.24% (inactive)
16,N=c1sccn1CC(=O)Nc1cc(S(=O)(=O)N2CCCC2)ccc1Cl,4.76% (inactive)
17,N#Cc1ccccc1S(=O)(=O)N1CCOCC1,8.2% (inactive)
18,CC(C)(C)c1ccc(OCC(=O)NC(Cc2c[nH]c3ccccc23)C(=O)O)cc1 (centres undefined),-12.9% (inactive)
19,O=C(Nc1nc2c(s1)CN(Cc1ccccc1)CC2)C1CCCC1,-7.59% (inactive)
